From paper PMC7862700, “An all-to-all approach to the identification of sequence-specific readers for epigenetic DNA modifications on cytosine”

Assays:
Assay in all cases: DAPPL (digital affinity profiling via proximity ligation, sequencing); 10 mM Tris-HCl pH 7.5, 50 mM NaCl, 1 mM DTT, 4% glycerol, room temperature, 30 min; GST-TFs on glutathione beads, 16-mer random dsDNA library, 0.1% formaldehyde crosslink after washing; high values mean tight binding
Settings in all cases: protein: recombinant; tags: N-terminal GST; dsDNA, one strand shown
[1] = molecular target: T1, FLI1 (Homo sapiens, UniProt Q01543 1-452)
T1 sequence: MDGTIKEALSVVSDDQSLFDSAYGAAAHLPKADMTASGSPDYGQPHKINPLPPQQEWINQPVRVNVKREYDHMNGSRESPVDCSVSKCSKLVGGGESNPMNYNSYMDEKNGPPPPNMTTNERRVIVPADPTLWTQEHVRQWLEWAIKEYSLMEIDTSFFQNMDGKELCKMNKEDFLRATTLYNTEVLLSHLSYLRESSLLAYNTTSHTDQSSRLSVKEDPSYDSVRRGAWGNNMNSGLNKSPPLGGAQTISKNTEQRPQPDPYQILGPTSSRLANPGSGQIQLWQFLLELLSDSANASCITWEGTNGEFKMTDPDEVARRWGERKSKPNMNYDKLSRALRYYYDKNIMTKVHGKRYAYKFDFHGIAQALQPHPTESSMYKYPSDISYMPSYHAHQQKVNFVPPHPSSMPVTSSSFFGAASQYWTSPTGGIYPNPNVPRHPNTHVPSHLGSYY
Procedure, shortened: (§1)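 Pools were built from human transcription factors expressed in yeast as GST fusions, captured on glutathione beads and DNA-barcoded, along with a tag-only sample. Incubation with 200 nmole of a 16-mer random double-stranded DNA library lasted 30 min at room temperature in Tris/NaCl/DTT/glycerol buffer, and was followed by washing, 0.1% formaldehyde crosslinking, proximity ligation, PCR amplification and Illumina NextSeq500 sequencing. Binding signal is the quotient of each hexamer's read frequency for a factor and its frequency for the tag-only sample.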

[2] = molecular target: T2, ELK1 (Homo sapiens, UniProt P19419 1-428)
T2 sequence: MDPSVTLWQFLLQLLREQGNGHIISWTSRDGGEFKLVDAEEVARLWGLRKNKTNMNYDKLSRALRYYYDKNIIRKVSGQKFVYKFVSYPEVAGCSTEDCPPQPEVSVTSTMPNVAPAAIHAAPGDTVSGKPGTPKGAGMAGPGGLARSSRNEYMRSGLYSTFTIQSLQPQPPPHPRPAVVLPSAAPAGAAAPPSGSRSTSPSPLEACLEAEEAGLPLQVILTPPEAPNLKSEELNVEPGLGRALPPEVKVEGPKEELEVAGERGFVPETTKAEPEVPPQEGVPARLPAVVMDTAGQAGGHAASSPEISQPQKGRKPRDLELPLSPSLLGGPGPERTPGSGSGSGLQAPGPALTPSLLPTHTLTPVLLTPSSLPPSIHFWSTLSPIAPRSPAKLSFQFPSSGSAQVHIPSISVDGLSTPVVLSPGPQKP
Procedure, shortened: as §1

[3] = molecular target: T3, GABPA (Homo sapiens, UniProt Q06546 1-454)
T3 sequence: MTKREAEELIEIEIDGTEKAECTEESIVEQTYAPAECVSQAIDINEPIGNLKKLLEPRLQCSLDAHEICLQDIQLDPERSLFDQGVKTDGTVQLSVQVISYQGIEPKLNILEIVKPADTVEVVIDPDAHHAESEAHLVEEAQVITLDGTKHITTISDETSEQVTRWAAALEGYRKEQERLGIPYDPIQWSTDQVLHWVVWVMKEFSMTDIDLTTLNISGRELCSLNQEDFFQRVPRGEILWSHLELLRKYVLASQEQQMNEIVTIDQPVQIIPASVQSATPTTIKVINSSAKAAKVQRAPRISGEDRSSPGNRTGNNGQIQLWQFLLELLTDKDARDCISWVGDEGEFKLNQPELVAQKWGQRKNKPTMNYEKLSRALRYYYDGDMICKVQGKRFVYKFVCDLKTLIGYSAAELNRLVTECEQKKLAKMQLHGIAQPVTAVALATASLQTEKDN
Procedure, shortened: as §1

[4] = molecular target: T4, ERG (Homo sapiens, UniProt P11308 1-479)
T4 sequence: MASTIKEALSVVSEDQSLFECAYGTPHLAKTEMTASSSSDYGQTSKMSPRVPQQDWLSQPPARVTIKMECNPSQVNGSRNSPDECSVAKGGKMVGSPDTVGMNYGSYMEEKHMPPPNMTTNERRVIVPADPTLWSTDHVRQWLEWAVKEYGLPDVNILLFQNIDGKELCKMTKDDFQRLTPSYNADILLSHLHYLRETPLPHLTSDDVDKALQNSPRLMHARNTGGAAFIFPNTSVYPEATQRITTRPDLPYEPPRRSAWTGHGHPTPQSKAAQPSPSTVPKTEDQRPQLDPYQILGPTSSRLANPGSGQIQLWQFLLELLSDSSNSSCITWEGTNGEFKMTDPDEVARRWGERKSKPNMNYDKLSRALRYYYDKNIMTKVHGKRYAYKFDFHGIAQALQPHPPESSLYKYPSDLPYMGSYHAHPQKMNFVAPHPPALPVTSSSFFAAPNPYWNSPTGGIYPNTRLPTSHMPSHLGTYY
Procedure, shortened: as §1

[5] = molecular target: ELF1 (Homo sapiens, UniProt P32519 1-619)
Chain of ELF1 (P32519 whole entry): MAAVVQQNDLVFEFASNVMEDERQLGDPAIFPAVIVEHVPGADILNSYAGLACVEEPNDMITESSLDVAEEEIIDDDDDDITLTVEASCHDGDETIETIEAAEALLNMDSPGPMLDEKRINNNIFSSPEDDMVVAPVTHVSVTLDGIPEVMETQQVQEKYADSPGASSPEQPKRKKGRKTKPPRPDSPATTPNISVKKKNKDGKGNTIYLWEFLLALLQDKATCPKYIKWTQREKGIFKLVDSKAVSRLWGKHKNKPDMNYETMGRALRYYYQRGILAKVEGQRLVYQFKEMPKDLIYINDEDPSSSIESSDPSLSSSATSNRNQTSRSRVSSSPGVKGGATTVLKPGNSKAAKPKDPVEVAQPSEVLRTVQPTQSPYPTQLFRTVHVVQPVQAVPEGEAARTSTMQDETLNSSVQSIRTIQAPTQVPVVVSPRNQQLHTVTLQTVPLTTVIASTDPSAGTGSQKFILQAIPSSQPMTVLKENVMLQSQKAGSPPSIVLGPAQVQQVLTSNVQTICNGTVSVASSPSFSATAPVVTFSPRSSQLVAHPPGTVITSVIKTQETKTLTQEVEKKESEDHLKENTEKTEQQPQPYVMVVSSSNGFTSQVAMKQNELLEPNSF
Procedure, shortened: as §1

[6] = molecular target: T5, EHF (Homo sapiens, UniProt Q9NZC4 1-300)
T5 sequence: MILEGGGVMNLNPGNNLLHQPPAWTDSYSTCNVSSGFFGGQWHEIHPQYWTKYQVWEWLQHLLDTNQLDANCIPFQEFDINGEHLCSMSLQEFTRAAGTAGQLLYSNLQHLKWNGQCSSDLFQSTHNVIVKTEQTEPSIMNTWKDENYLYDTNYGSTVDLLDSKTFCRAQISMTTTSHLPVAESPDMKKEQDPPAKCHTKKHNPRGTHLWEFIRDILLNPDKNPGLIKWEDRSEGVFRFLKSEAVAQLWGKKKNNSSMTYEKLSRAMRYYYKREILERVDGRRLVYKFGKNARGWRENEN
Procedure, shortened: as §1

[7] = molecular target: SPI1 (Homo sapiens, UniProt P17947 1-270)
Procedure, shortened: as §1

[8] = molecular target: SPIB (Homo sapiens, UniProt Q01892 1-262)
Chain of SPIB (Q01892 whole entry): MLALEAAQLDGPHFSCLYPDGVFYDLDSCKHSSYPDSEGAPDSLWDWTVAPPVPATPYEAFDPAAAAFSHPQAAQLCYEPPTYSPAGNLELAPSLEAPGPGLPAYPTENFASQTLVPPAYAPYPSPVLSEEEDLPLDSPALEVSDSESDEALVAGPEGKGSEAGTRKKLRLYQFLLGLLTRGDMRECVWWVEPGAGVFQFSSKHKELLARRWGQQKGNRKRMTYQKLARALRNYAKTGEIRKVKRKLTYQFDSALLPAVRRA
Procedure, shortened: as §1

[9] = molecular target: T6, ELK3 (Homo sapiens, UniProt P41970 1-407)
T6 sequence: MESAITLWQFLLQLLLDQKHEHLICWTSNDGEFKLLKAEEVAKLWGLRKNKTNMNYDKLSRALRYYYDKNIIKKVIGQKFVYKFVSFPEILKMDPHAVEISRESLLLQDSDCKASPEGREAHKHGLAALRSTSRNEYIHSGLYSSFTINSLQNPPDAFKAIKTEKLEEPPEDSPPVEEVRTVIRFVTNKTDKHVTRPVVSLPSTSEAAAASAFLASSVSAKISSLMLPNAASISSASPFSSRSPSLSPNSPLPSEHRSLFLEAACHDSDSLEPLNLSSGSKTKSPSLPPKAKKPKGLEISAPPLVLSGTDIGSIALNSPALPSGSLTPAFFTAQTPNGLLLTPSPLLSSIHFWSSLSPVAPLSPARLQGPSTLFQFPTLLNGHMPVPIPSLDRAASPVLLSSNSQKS
Procedure, shortened: as §1

Row | Sequence | binding signal [1] | binding signal [2] | binding signal [3] | binding signal [4] | binding signal [5] | binding signal [6] | binding signal [7] | binding signal [8] | binding signal [9]
1 | CCTATA | 1.35 fold enrichment (6-mer frequency, TF over GST control) | 1.29 fold enrichment (6-mer frequency, TF over GST control) | 1.42 fold enrichment (6-mer frequency, TF over GST control) | 1.3 fold enrichment (6-mer frequency, TF over GST control) | 1.39 fold enrichment (6-mer frequency, TF over GST control) | 1.28 fold enrichment (6-mer frequency, TF over GST control) | 1.28 fold enrichment (6-mer frequency, TF over GST control) | 1.34 fold enrichment (6-mer frequency, TF over GST control) | 1.32 fold enrichment (6-mer frequency, TF over GST control)
2 | AAGTAA | 1.17 fold enrichment (6-mer frequency, TF over GST control) | 1.25 fold enrichment (6-mer frequency, TF over GST control) | 1.3 fold enrichment (6-mer frequency, TF over GST control) | 1.25 fold enrichment (6-mer frequency, TF over GST control) | 1.27 fold enrichment (6-mer frequency, TF over GST control) | 1.3 fold enrichment (6-mer frequency, TF over GST control) | 1.34 fold enrichment (6-mer frequency, TF over GST control) | 1.22 fold enrichment (6-mer frequency, TF over GST control) | 1.27 fold enrichment (6-mer frequency, TF over GST control)
3 | TATTTG | 1.52 fold enrichment (6-mer frequency, TF over GST control) | 1.41 fold enrichment (6-mer frequency, TF over GST control) | 1.43 fold enrichment (6-mer frequency, TF over GST control) | 1.47 fold enrichment (6-mer frequency, TF over GST control) | 1.35 fold enrichment (6-mer frequency, TF over GST control) | 1.45 fold enrichment (6-mer frequency, TF over GST control) | 1.46 fold enrichment (6-mer frequency, TF over GST control) | 1.46 fold enrichment (6-mer frequency, TF over GST control) | 1.39 fold enrichment (6-mer frequency, TF over GST control)
4 | CATCTA | 1.22 fold enrichment (6-mer frequency, TF over GST control) | 1.3 fold enrichment (6-mer frequency, TF over GST control) | 1.25 fold enrichment (6-mer frequency, TF over GST control) | 1.11 fold enrichment (6-mer frequency, TF over GST control) | 1.25 fold enrichment (6-mer frequency, TF over GST control) | 1.18 fold enrichment (6-mer frequency, TF over GST control) | 1.16 fold enrichment (6-mer frequency, TF over GST control) | 1.17 fold enrichment (6-mer frequency, TF over GST control) | 1.13 fold enrichment (6-mer frequency, TF over GST control)
5 | CAAGAT | 1.04 fold enrichment (6-mer frequency, TF over GST control) | 1.04 fold enrichment (6-mer frequency, TF over GST control) | 1.17 fold enrichment (6-mer frequency, TF over GST control) | 1.05 fold enrichment (6-mer frequency, TF over GST control) | 1.06 fold enrichment (6-mer frequency, TF over GST control) | 1.04 fold enrichment (6-mer frequency, TF over GST control) | 1.01 fold enrichment (6-mer frequency, TF over GST control) | 1.01 fold enrichment (6-mer frequency, TF over GST control) | 1.14 fold enrichment (6-mer frequency, TF over GST control)
6 | TTCCTA | 1.82 fold enrichment (6-mer frequency, TF over GST control) | 1.72 fold enrichment (6-mer frequency, TF over GST control) | 1.55 fold enrichment (6-mer frequency, TF over GST control) | 1.78 fold enrichment (6-mer frequency, TF over GST control) | 1.63 fold enrichment (6-mer frequency, TF over GST control) | 1.59 fold enrichment (6-mer frequency, TF over GST control) | 1.7 fold enrichment (6-mer frequency, TF over GST control) | 1.93 fold enrichment (6-mer frequency, TF over GST control) | 1.74 fold enrichment (6-mer frequency, TF over GST control)
7 | TGTTGC | 1.33 fold enrichment (6-mer frequency, TF over GST control) | 1.32 fold enrichment (6-mer frequency, TF over GST control) | 1.33 fold enrichment (6-mer frequency, TF over GST control) | 1.3 fold enrichment (6-mer frequency, TF over GST control) | 1.31 fold enrichment (6-mer frequency, TF over GST control) | 1.3 fold enrichment (6-mer frequency, TF over GST control) | 1.33 fold enrichment (6-mer frequency, TF over GST control) | 1.35 fold enrichment (6-mer frequency, TF over GST control) | 1.4 fold enrichment (6-mer frequency, TF over GST control)
8 | CGACAA | 1.17 fold enrichment (6-mer frequency, TF over GST control) | 1.09 fold enrichment (6-mer frequency, TF over GST control) | 1.26 fold enrichment (6-mer frequency, TF over GST control) | 1.17 fold enrichment (6-mer frequency, TF over GST control) | 1.21 fold enrichment (6-mer frequency, TF over GST control) | 1.24 fold enrichment (6-mer frequency, TF over GST control) | 1.12 fold enrichment (6-mer frequency, TF over GST control) | 1.2 fold enrichment (6-mer frequency, TF over GST control) | 1.07 fold enrichment (6-mer frequency, TF over GST control)
